The text below walks through data of PubChem BioAssay AID1851 (National Center for Advancing Translational Sciences (NCATS), 2009).

Hit rate of the full screen: of about 16,000 compounds, about 5,100 (32%) were called active. Another 25% or so got no clear call; they are omitted. Calls follow the shape of the dose curve; as a rule, active = well fitted curve in the direction sought with a large enough effect; inconclusive = small, poorly fitted or top-dose-only effect, or effect the other way; inactive = no such curve, though single readings can be large or run the other way. The list shows a part of the results.
% is scaled to controls: 0 for no effect and ±100 for the full control effect.

Chain of Cytochrome P450 3A4 (Homo sapiens) (P08684 whole entry, looked up): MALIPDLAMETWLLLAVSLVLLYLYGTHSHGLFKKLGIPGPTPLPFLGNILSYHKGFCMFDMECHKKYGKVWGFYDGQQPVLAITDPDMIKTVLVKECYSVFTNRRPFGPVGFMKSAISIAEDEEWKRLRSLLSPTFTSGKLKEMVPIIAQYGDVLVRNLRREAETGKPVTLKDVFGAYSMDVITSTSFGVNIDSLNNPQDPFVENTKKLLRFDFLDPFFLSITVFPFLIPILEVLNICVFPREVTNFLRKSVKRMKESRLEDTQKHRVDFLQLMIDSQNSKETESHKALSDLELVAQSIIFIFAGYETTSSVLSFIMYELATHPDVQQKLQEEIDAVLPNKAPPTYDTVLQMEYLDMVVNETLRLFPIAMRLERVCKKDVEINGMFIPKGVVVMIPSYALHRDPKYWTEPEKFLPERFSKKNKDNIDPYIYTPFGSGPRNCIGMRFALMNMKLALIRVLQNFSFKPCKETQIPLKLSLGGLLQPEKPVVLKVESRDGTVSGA

This experiment has as its target Cytochrome P450 3A4 (Homo sapiens) (UniProt P08684). Kind of experiment: Cytochrome panel assay with activity outcomes. Conditions: recombinant CYP, pro-luciferin dealkylation, luminescence, p450-cyp3a4; series mostly up to 57.1 µM; activity, negative = inhibition: at the top concentration.
`CCCC[C@@H]1C[C@H]1C(NC(=O)c1ccc(-c2ccccc2)cc1)c1ccc(-c2ccccc2)cc1` (stereo partly specified): the “activity, negative = inhibition” value was -9.94% (inactive).
Still for that read-out and setting: to `NC(=O)C[C@H](N)C(N)=O` belongs 2.14% [at 11.4 µM] (inactive); to `CCC(C#CCN1CCCCC1)(CC)OCCC#N`, -12.9% (inactive).
The term AC50 denotes the midpoint of the concentration-response curve, whichever way the signal moves. Take `Cc1cccc(C)c1NC(=O)N1CCC(N2CCCCC2)CC1`: the “activity, negative = inhibition” value was -21.5% (inactive).
Same read-out and setting: to `O=C1C2C3C=CC(C3)C2C(=O)N1/N=C/c1cn(Cc2ccccc2)c2ccccc12` (stereo unspecified) belongs -22.4% [at 11.4 µM] (inactive); to `CS(=O)(=O)Nc1c(O)ccc2c1CCC[C@H]2C1=NCCN1`, -4.57% (inactive).
Turning to `CC1(C)O[C@H]2[C@@H](c3[nH]nc4c(=O)[nH]c(=O)[nH]c34)OC[C@H]2O1`, the activity, negative = inhibition is -0.0029% [at 11.4 µM] (inactive).
Consider `Cn1c(=O)c2nc(-c3ccccc3)oc2c2ccccc21`, for which the AC50 was 12.6 µM (active).
Still for that read-out and setting: to `COc1cccc(-c2cc(NCc3ccc(OC)cc3OC)ncn2)c1` belongs 2.51 µM (active); to `CCCn1nc(C(=O)NCC(C)(C)N2CCOCC2)c2ccccc2c1=O`, 7.08 µM (active); to `Cc1cc(=O)[nH]c2ccccc12`, “inactive”.
The same measure, in the same setting: to `O=C1/C(=C/c2cccnc2)SC(=S)N1Cc1ccco1` belongs 1 µM (active).
Same read-out and setting: then `CCOc1cc(CNCCc2ccc(S(N)(=O)=O)cc2)ccc1OCc1ccc(Cl)cc1`, with 0.398 µM (active); and `COc1ccc(NC(=O)c2ccc(C)cc2Cl)c([N+](=O)[O-])c1`, with 20 µM (active).
Consider `CCN(CC)C(=O)Cn1cnc([N+](=O)[O-])n1`, for which the “activity, negative = inhibition” value was -15.3% (inactive).
On the same count and under the same terms, to `Cc1c(NC(=S)N/N=C/c2ccc(O)cc2)c(=O)n(-c2ccccc2)n1C` belongs -17.4% (inactive); to `O=C(CN1CCCC1)N/N=C/c1ccc(-c2cccc(Cl)c2)o1`, 13.8% [at 2.29 µM] (inactive).
Regarding `O=S(=O)(O)c1ccc(N=Nc2ccccc2)cc1`, the activity, negative = inhibition is 0.763% [at 11.4 µM] (inactive).
Take `COCC(=O)N1CCC[C@@]2(CCN(Cc3ccccc3OC)C2)C1`: the “activity, negative = inhibition” value is -19.4% (inactive).
On the same count and under the same terms, then `Fc1ccc(CN(C2=NCCN2)c2c(Cl)cccc2Cl)cc1`, with -26.2% (inactive).
As for `O=C1Nc2ccccc2C1=Nc1cccc2ncccc12`, the activity, negative = inhibition was -14.3% [at 11.4 µM] (inactive).
On the same count and under the same terms, to `CCC1CC(CSc2ncn[nH]2)OC1=O` (stereo unspecified) belongs -23.1% (inactive).
Turning to `O=C(c1cc(C(F)(F)F)cc(C(F)(F)F)c1)N1CCC[C@@]2(CCN(Cc3ccncc3)C2)C1`, the AC50 was 0.501 µM (active).
Same read-out and setting: to `CS(=O)(=O)N1CCC2(CCCN(C(c3ccccc3)c3ccccc3)C2)CC1` belongs 3.98 µM (active).
With `COc1cc(CNCCN2CCOCC2)ccc1OCc1ccccc1Cl`, the AC50 is 15.8 µM (active).
On to `O=S(=O)(c1ccc(F)cc1)n1ccc(-c2cnc(-c3ccccc3)s2)n1`, for which the AC50 was 11.2 µM (active).
Same read-out and setting: to `COc1cccc(C(C(=O)Nc2ccc(F)cc2)N(C(=O)Cn2nnc3ccccc32)C2CC2)c1` (stereo unspecified) belongs 2.82 µM (active); to `CS(=O)(=O)Nc1cccc(-c2nc(NCc3cccnc3)c3ccccc3n2)c1`, 2 µM (active); to `Clc1ccccc1-c1nc(N2CCNCC2)c2ccccc2n1`, 25.1 µM (active).
Regarding `C=CC(=O)NC(C)(C)Cc1ccccc1`, the concentration at half-maximal activity (AC50) is 15.8 µM (active).
Regarding `Cc1cc(O)c(C(C)C)cc1C1(c2cc(C(C)C)c(O)cc2C)OC(=O)c2ccccc21`, the half-maximal activity concentration (AC50) was 1.58 µM (active).
As for `Cc1ccc(C)c(CN2C(=O)C3CCCN3c3ccc(C#N)cc32)c1` (stereo unspecified), the AC50 is 5.01 µM (active).
Same read-out and setting: to `COc1cccc(-c2nccc(N(C)Cc3ccco3)n2)c1` belongs 20 µM (active); to `COc1ccc(C(=O)NC2CCN(C(=S)Nc3cccc(C)c3)CC2)cc1`, 15.8 µM (active).
For the compound `CCc1ccccc1NC(=O)CSc1nc(-c2ccccc2)nn1C(=O)c1cccc([N+](=O)[O-])c1`, the activity, negative = inhibition was -8.74% [at 2.29 µM] (inactive).
Take `CCc1ccccc1NC(=S)NCc1ccc2c(c1)OCO2`: the AC50 was 4.47 µM (active).
With `CCNc1ncc2nc(-c3ccccc3)c(=O)n(C3CC3)c2n1`, the “activity, negative = inhibition” value is -27.1% (inactive).
As for `COc1cc(/C=C\c2ccc(OC)cc2OC)cc(OC)c1`, the AC50 was 15.8 µM (active).
As to `O=C(Nc1cccc(C(F)(F)F)c1)c1ccc(Cn2cc(Br)cn2)o1`, the activity, negative = inhibition was -0.795% [at 2.29 µM] (inactive).
The same measure, in the same setting: then `CO[C@H]1[C@@H](OC(N)=O)[C@H](O)[C@@H](Oc2ccc3c(O)c(NC(=O)c4ccc(O)c(CC=C(C)C)c4)c(=O)oc3c2C)OC1(C)C`, with -7.19% [at 25.6 µM] (inactive); and `C/C(=N\N=C1\NC(=O)CC(C(=O)O)S1)c1cccs1` (stereo unspecified), with 1.69% (inactive).
As to `Brc1ccc(-c2nnc(-c3cccc(Br)c3)o2)cc1`, the “activity, negative = inhibition” value was 16.1% (inactive).
On the same count and under the same terms, to `CCCCN(C)Cc1c(C)[nH]c2ccc(Cl)cc2c1=O` belongs -22.9% (inactive).
With `N#C/C(=C\Nc1ccccn1)C(=O)C1CC1`, the activity, negative = inhibition is -9.43% [at 11.4 µM] (inactive).
`COc1ncc2nc(-c3cccc(C#N)c3)c(=O)n(CCC#N)c2n1`: the AC50 was 25.1 µM (active).
As for `COc1ccc([N+](=O)[O-])cc1NC(=S)NC(NC(=O)Cc1ccc(OC)c(OC)c1)C(Cl)(Cl)Cl` (stereo unspecified), the AC50 is 1.58 µM (active).
Take `CCNC(=O)NC(=O)CSc1nc2ccccc2n1CC(C)C`: the AC50 was 12.6 µM (active).
As to `Cc1nc2cnc(Oc3ccccc3)nc2n(Cc2cccs2)c1=O`, the half-maximal activity concentration (AC50) was 10 µM (active).
On to `C=CCN1C(=O)CN=C1Nc1ccccc1`, for which the “activity, negative = inhibition” value is -22.2% (inactive).
Same read-out and setting: then `C=C(C)C1Cc2nc(N)nc(C)c2C1` (stereo unspecified), with -9.93% (inactive); and `CCOc1c2ccc(C(=O)NC3CCCc4ccccc43)cc2nn1C` (stereo unspecified), with -21% (inactive).
On to `CSc1nc(O)c(Cc2ccccc2)c(=O)[nH]1`, for which the “activity, negative = inhibition” value was -2.8% (inactive).
As for `CC(C)Cn1cnc2c(SCc3ccccn3)nc(N)nc21`, the activity, negative = inhibition was -22.1% [at 11.4 µM] (inactive).
On to `COc1cc2cc(CN(CCCO)S(=O)(=O)c3ccccc3Cl)c(=O)[nH]c2cc1OC`, for which the AC50 is 14.1 µM (active).
Turning to `C[C@@H](N)[C@@H](C)Cc1ccccc1`, the activity, negative = inhibition is -8.05% [at 11.4 µM] (inactive).
Same read-out and setting: to `C[N+](C)(C)CCCSc1nc2ccccc2[nH]1` belongs 4.86% [at 11.4 µM] (inactive); to `O=C(O)CCC(=O)N1CCc2cc(S(=O)(=O)NCc3cccs3)ccc21`, -13.1% (inactive); to `CCc1cc2c(=O)c(-c3nc4ccccc4n3C)c(C)oc2c(CN(CC)CC)c1O`, -26.8% (inactive).
With `c1cncc(-c2ccc3ncnc(N4CCNCC4)c3c2)c1`, the AC50 was 12.6 µM (active).
`O=C(O)CSc1nc2ccccc2[nH]1`: the activity, negative = inhibition was 2.87% [at 11.4 µM] (inactive).
With `O=C(N[C@@H](c1ccccc1)[C@@H]1C[C@H]1C(=O)O)OCc1ccccc1`, the “activity, negative = inhibition” value was -15.8% (inactive).
With `Cc1nc2nc(C)c(CCC(=O)NCCCN3CCN(c4cccc(Cl)c4)CC3)c(C)n2n1`, the “activity, negative = inhibition” value is -13.6% (inactive).
Take `Cn1c(CCC(=O)Nc2ccc(N3CCOCC3)cc2)nc(=O)c2ccccc21`: the activity, negative = inhibition was -13.8% [at 11.4 µM] (inactive).
In the case of `COc1ccc(CNc2ccnc(-c3cccc(C#N)c3)n2)c(OC)c1`, the AC50 was 2 µM (active).
With `O=C1Oc2ccccc2C2(O)C3CCCCCC3C12` (stereo unspecified), the activity, negative = inhibition was -27.4% [at 11.4 µM] (inactive).
The same measure, in the same setting: to `Cn1ncc2c(Cl)ncnc21` belongs -9.04% [at 11.4 µM] (inactive); to `Cc1ccc(NC(=O)CCC(=O)NNC(=O)c2ccco2)cc1C`, -4.43% [at 2.29 µM] (inactive); to `CCOc1ccc(N2C(=O)/C(=C/c3cccs3)N(CC(=O)OC)C2=S)cc1`, -26.9% (inactive).
Still for that read-out and setting: then `CCc1cc2c(=O)c(-c3cnn(-c4ccccc4)c3)coc2c(CN2CCOCC2)c1O`, with 12.2% [at 11.4 µM] (inactive).
Same read-out and setting: to `CN(Cc1ccco1)c1cc(-c2ccccc2Cl)ncn1` belongs 16.5% (inactive).
Consider `CCCOc1ccc(C(=O)NNC(=S)NC(=O)c2cc(-c3ccccc3)nc3ccccc23)cc1`, for which the AC50 is 8.91 µM (active).
The same measure, in the same setting: to `COc1ccc2[nH]c(-c3ccccc3)c(CCNC(C)=O)c2c1` belongs 12.6 µM (active); to `Clc1ccc(CCNc2nc3ccccc3s2)cc1`, 15.8 µM (active).
For `CCOC(=O)C1=C(C)C(c2ccccc2OC)NC(=S)N1` (stereo unspecified), the activity, negative = inhibition was -19.1% [at 2.29 µM] (inactive).
Consider `COC(=O)N1CCC2(CC1)CN(c1cccc(-c3ccccc3)c1)C2`, for which the “activity, negative = inhibition” value is 4.17% (inactive).
For the compound `Cc1ccc(C(=O)N/C(=C\c2ccc(Br)cc2)c2nc(=S)[nH][nH]2)cc1`, the AC50 is 22.4 µM (active).
Turning to `Cc1ccc(C)c(-c2nn(-c3cc(N4CCN(CCO)CC4)ccc3[N+](=O)[O-])c(=O)c3ccccc23)c1`, the AC50 is 12.6 µM (active).
On to `COc1ccc2[nH]cc(CCNc3cc(-c4ccccc4OC)ncn3)c2c1`, for which the AC50 was 6.31 µM (active).
Turning to `COc1ccc(C(=O)N2CCC3(CCCN(Cc4ccncc4)C3)CC2)cc1`, the concentration at half-maximal activity (AC50) is 7.94 µM (active).
In the case of `COc1ccc(-c2nc(-c3cccc(C)c3)nc(N3CCN(C)CC3)c2C#N)cc1`, the activity, negative = inhibition is -13.1% [at 2.29 µM] (inactive).
Still for that read-out and setting: then `Clc1ccc(/C=N/c2c(-c3ccc(Cl)cc3)nc3n2CCS3)cc1`, with -12.1% [at 2.29 µM] (inactive).
The same measure, in the same setting: to `CN1CCN(CCc2ccc(Cl)c(Cl)c2)CC1` belongs -3.98% (inactive).
In the case of `CCOC(=O)c1cnn(-c2nc(-c3cccc(F)c3)cs2)c1C(F)(F)F`, the “activity, negative = inhibition” value is 29.3% (inactive).
For `COc1ccccc1N1CCN(CCCCNS(=O)(=O)c2cccc3c(N(C)C)cccc23)CC1`, the AC50 was 2.51 µM (active).
Regarding `CC1=C(C(=O)O)N2C(=O)C(NC(=O)c3ccn(C)n3)C2SC1` (stereo unspecified), the “activity, negative = inhibition” value was 0.0496% (inactive).
In the case of `CC(C)(C)NS(=O)(=O)c1ccc(NC(=O)C(Sc2ccccc2)c2ccccc2)cc1` (stereo unspecified), the AC50 was 14.1 µM (active).
On to `Cc1cc(O)c(/C=N/Nc2cccc(Cl)c2)c(=O)o1`, for which the AC50 is 5.62 µM (active).
Still for that read-out and setting: to `Cc1cc(N2CCOCC2)nc(SCc2ccc(Cl)cc2Cl)n1` belongs 2.24 µM (active).
In the case of `CSc1nc2c(c(C(F)(F)F)n1)CC(C)CC2` (stereo unspecified), the “activity, negative = inhibition” value was -5.33% (inactive).
Take `CN(C)c1ncc2ncc(=O)n(CCC#N)c2n1`: the “activity, negative = inhibition” value was -17.1% (inactive).
Take `Cc1cc(C)nc(NC(=O)CCCC(=O)O)c1`: the “activity, negative = inhibition” value was 1.45% (inactive).
As to `Cc1cccc(/C(N)=N/OC(=O)CCCN2C(=O)c3ccccc3C2=O)c1`, the AC50 is 4.47 µM (active).
The same measure, in the same setting: then `O=C1O/C(=C\Br)CC[C@@H]1c1cccc2ccccc12`, with 3.98 µM (active).
`c1ccc2c(c1)-c1nc3ccccc3cc1[C@H]2N1CCOCC1`: the AC50 was 2.51 µM (active).
Regarding `CC(=O)Nc1ccc(NC(=O)C2CCN(S(=O)(=O)c3cccc4nonc34)CC2)cc1`, the “activity, negative = inhibition” value is -29.4% (inactive).
Still for that read-out and setting: then `OC[C@@H](O)COc1cccc2ccccc12`, with -23% (inactive).
